Source: PubChem
D3 antag = antagonists of human D3 dopamine receptor | P35462 | 2.5% of 360,000 active | AID 652054 | D3R cells, DiscoveRx beta-arrestin luminescence, antagonist mode; hits give low values | max response, negative = inhibition, %; in the data active means max response below about -50%; inconclusive means no clear call, values can overlap the other calls; further: on the % scale 0 is the no-effect control and ±100 the full control effect
Target sequence (P35462 whole entry, looked up): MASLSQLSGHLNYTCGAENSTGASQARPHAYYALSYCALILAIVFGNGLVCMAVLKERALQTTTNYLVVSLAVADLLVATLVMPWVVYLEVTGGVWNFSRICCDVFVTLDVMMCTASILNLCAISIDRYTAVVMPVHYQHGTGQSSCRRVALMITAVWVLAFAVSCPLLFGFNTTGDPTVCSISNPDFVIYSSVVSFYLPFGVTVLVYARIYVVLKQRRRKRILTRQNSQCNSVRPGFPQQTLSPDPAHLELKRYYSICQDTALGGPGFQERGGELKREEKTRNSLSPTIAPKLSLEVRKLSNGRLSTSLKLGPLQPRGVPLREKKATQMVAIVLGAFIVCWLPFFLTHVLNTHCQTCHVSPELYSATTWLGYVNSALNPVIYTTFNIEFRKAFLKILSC
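Cells plated overnight at 1500 cells/well, then exposed to library compounds with dopamine controls for 90 minutes at 37 degrees C. DiscoveRx reagent added for 30–60 minutes at room temperature; luminescence read, quantitative HTS format.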
IL-1B inflam inh = blocks inflammasome-driven IL-1 beta release; THP-1 LPS/ATP IL-1B secretion, AlphaLISA, 16 h; hits give low values; activity change, % at 57.5 µM; 4.7% of 360,000 active; in the data active means activity change below about -50%; inconclusive means mostly about -30% to -49%; further: on the % scale 0 is the no-effect control and ±100 the full control effect
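Secreted IL-1B measured by AlphaLISA bead assay after 16 h compound exposure of THP-1 cells; compounds (final up to 57.5 uM) added 1 h before LPS (250 ng/mL) and ATP (1.25 mM) stimulation; lower signal means less secretion.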
S2 tox = viability counter-screen for ATXN expression inhibitors | S2 cells (HEK-293 line with an ATXN2-luciferase reporter) viability, CellTiter-Fluor protease fluorescence, 24 h | Potency, µM (highest dose often 56.7 µM), actives largely listed as cytotoxic | 0.49% of 400,000 active | AID 651635; further: potency means the concentration at half of the fitted maximal effect; nearly all actives have a fitted effect of over 40% in size
DRD3 agonist = agonists of human D3 dopamine receptor. P35462. D3R DiscoveRx beta-arrestin cells, luminescence, 90 min. max activation, %. 0.58% of 410,000 active; in the data active means max activation above about 30%; further: 0% is about no effect
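Cells at 1500/well, incubated overnight, then treated with pinned compounds (dopamine as control) for 90 min at 37 degrees C. DiscoveRx reagent added for 30 - 60 minutes at room temperature; luminescence read.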
a7 integrin act = activates integrin-mediated alleviation for muscular dystrophy; alpha7betagal myoblasts, beta-gal FDG fluorescence, 48 h; Potency, µM (top dose mostly 38.3 µM), for inactives: top-dose activation, hits mostly activators; 0.064% of 350,000 active;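 further: potency means the concentration at half of the fitted maximal effect; 100% = response of the positive control SU9516; nearly all actives have a fitted effect of over 60% in size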
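Alpha7betagal+/- myoblasts (passage 13) were plated 16-24 hr, then exposed to compounds (1:260 dilution of DMSO stock) for 48 hours at 37C. After MPER lysis, β-galactosidase reporter activity was read as FDG fluorescence (ex 480/em 540) after 30 minutes.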
ATXN2 expr inh = ATXN2 expression inhibition. HEK-293 ATXN2-luciferase reporter, luminescence, 24 h. Potency, µM (top dose mostly 57 µM), inactives show at the top dose activity change, negative = inhibition, hits mostly inhibitors. 0.72% of 360,000 active. AID 1745845; further: potency means the concentration at half of the fitted maximal effect; on the % scale 0 is the no-effect control and ±100 the full control effect; nearly all actives have a fitted effect of over 55% in size
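ATXN2-luciferase reporter cells (luciferase flanked by upstream and downstream ATXN2 gene portions) were treated 24 h at 37 °C with compounds at up to 57 uM. SteadyGlo luminescence gave expression; GF-AFC fluorescence gave viability.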
* = called active by the depositor; i = inactive; ? = inconclusive; / = not tested or not shown; [ ] = another dose, or the depositor's remark. In the library only some 7% were active in any assay of this set; here they are far more common. Unless noted, the call rests on the fitted dose curve; in most records, active means well fitted curve in the direction sought with a large enough effect; inconclusive means small, poorly fitted or top-dose-only effect, or another doubt; inactive means no such curve, though single readings can be large; an effect the other way counts as inactive or inconclusive.

SMILES	D3 antag	IL-1B inflam inh	S2 tox	DRD3 agonist	a7 integrin act	ATXN2 expr inh
O=C(CNC(=O)c1cccs1)NCCN1CCN(c2ccccc2F)CC1	-51.5*	14.1	i	-11.1	-15.6%	-4.7%
COc1ccc(-c2oc3ncn(CCN4CCOCC4)c(=N)c3c2-c2ccc(OC)cc2)cc1	?	-53.4*	?	-3.1	-10.9%[7.66 µM]	?
COc1ccccc1NC(=O)Nc1ccncc1	-7.6	-7.4	i	-1.8	1.7%	/
CCOc1ccc(CC(=O)NCCS(=O)(=O)N2CCN(c3ccc(OC)cc3)CC2)cc1	/	/	/	15.2	/	/
CC(=O)Nc1ccc(NC(=O)CN2CCN(c3cccc(C(F)(F)F)c3)CC2)cc1	-79.5*	45.0	i	-17.2	9.6%	4.6%
Cn1c2ccccc2c2cc([N+](=O)[O-])ccc21	-1.3	-22.0	i	4.6	13.9%	10.7%
Nc1c(C(=O)N2CCOCC2)sc2nc3c(cc12)CCCC3	4.5	2.4	i	-1.2	14.0%	3.16µM*
C=C(C)CSc1nc(N)c(C#N)c(-c2ccc(C)cc2)c1C#N	17.2	-1.1	i	-13.1	-28.1%	6.9%
O=C(NCCc1ccc(Cl)cc1)c1cc(S(=O)(=O)N2CCCC2)ccc1F	-1.7	-5.0	i	-7.4	18.7%	/
CC1Cc2ccccc2N1C(=O)CSc1nc2c(c(=O)n(C)c(=O)n2C)n1Cc1ccc(F)cc1 (centres undefined)	-27.1	-7.0	i	-10.4	11.8%	-3.3%
CCCCCCCCCCSc1n[nH]c(N)n1	29.5	7.0	i	13.8	-24.0%	-2.2%
C/C(=N\Nc1cc(N2CCOCC2)ncn1)c1cccc([N+](=O)[O-])c1	12.2	-20.9	i	9.4	11.4%	/
Cc1ccc2c(CN3CCC(C)CC3)cc(=O)oc2c1	-61.3*	7.5	i	-34.4	-2.7%	52.1%
CCOc1cccc(=O)c2c(C)n(CC(=O)c3ccccc3)c(C)c12	-9.5	-59.4*	i	-0.9	3.8%	-21.1%
COc1ccc(-c2nc3cc(C)ccn3c2NC(=O)c2ccccc2OC)cc1	28.1	47.9	?	2.0	-1.4%	1.8%
CN1CCC(OC(=O)c2ccc(Br)cc2)CC1	?	14.4	i	-10.3	0.7%	-3.1%
Cc1cc(C)nc(Nc2cccc(Cl)c2)n1	-6.0	-3.9	i	1.1	?	/
COc1ccc(Cl)c2sc(N(CCN(C)C)C(=O)c3ccc4c(c3)OCCO4)nc12	-18.8	-95.6*	?	-15.6	-46.7%	?
CNC(=S)NNC(=O)c1sccc1OCc1cccc(C(F)(F)F)c1	32.9	3.9	i	-3.2	16.8%	-7.1%
Cc1ccc(NC(=S)N2CCC(c3nc4ccccc4s3)CC2)cc1	6.6	-50.2*	i	-11.1	-4.4%	-4.1%
Cc1c(C2Nc3ccccc3NC3=C2C(=O)CC(C)(C)C3)cnn1C (centres undefined)	-70.8*	?	i	-3.4	8.7%	-10.6%
COc1ccc(F)cc1-c1cc(NC=O)c2ncc(-c3cccc(C(=O)N(C)C)c3)n2c1	?	-15.3	?	52.1*	/	25.1µM*
CCCNC(=O)c1ccc(COc2ccc(C(C)(C)C)cc2)o1	-6.2	-68.8*	i	12.4	-25.3%	-7.0%
CC(=O)Nc1sc2c(c1CN1CCN(c3ccccn3)CC1)CCCC2	-62.2*	-11.7	i	-23.0	-32.6%	-2.6%
O=C1CC(=C2c3ccccc3-c3ccccc32)C(=O)N1CCCCN1CCN(c2ccccc2)CC1	-55.0*	-25.7	i	0.9	-40.8%	-9.3%
SMILES	D3 antag	IL-1B inflam inh	S2 tox	DRD3 agonist	a7 integrin act	ATXN2 expr inh
O=C1N/C(=C/c2ccsc2)C(=O)N1c1ccccc1	7.4	-53.5*	i	12.4	20.4%	13.1%
Cn1cnnc1SCC(=O)N1CCc2ccccc2C1	10.0	15.0	i	6.0	-2.8%	/
O=C(Nc1ccc(Cl)c(Cl)c1)Oc1ccc(NC(=O)c2ccco2)cc1	11.1	-88.2*	i	-0.9	10.6%	9.2%
CCOC(=O)CN1N=C(c2ccc(Cl)cc2)CCC1=O	-19.9	1.5	/	-6.3	1.2%	-0.5%
Cc1ccc(C(=O)C2CCN(CC(=O)Nc3ccc(N(C)C)cc3)CC2)cc1	-81.9*	-8.3	i	-63.2	-9.9%	-14.7%
COc1ccc(Nc2ncc(C(=O)N3CCN(Cc4ccccc4)CC3)c3ccccc23)cc1	12.1	-96.6*	?	-5.7	-52.9%	?
Cc1ccc(N(CC(=O)N2CCN(c3ccccc3F)CC2)S(=O)(=O)c2c(C)noc2C)cc1	-8.1	-6.5	i	-11.8	-3.0%	-16.5%
c1ccc(CSc2nnc(NC3CCCCC3)s2)cc1	0.2	-51.6*	i	-6.0	2.1%	/
CCCCNC(=O)/C(=C/c1ccco1)NC(=O)c1ccco1	7.1	13.3	i	2.1	16.7%	-4.1%
O=C(c1cccs1)N1CCN(C(=O)c2cccs2)C1=S	-1.6	-95.0*	/	-5.8	-52.4%	?
CNC[C@@H](Cc1ccccc1)NC[C@@H](CC1CCCCC1)NCCCc1ccccc1	-14.5	-100.9*	20µM*	-7.1	-47.6%	?
CCn1c2ccccc2c2nc3cc(OC)c(OC)cc3nc21	11.1	-52.2*	i	4.6	9.1%	?
Cc1nc(SCC(=O)N2c3ccccc3Sc3ccccc32)n[nH]1	-56.7*	-13.0	i	-6.9	13.1%	-10.8%
O=CC1=C(c2ccccc2)Oc2ccccc2O1	11.9	-101.7*	22.4µM*	2.1	-15.4%	?
COc1cc(NC(=O)c2ccc3c(c2)OCCO3)ccc1NC(=O)c1cccs1	4.6	-17.0	?	4.4	-1.6%	-33.6%
COc1cc2cc(Oc3ccc4ccc(=O)oc4c3)c(=O)oc2cc1OC(C)=O	-14.3	1.3	i	4.5	0.0%	10.1%
COc1ccc2[nH]c3c(=O)n(/N=C/[C@H]4C(C)C=C(C)CC4C)c(=O)[nH]c3c2c1 (some centres undefined)	-21.7	-58.2*	12.6µM*	0.0	-13.9%	?
CN1CCN(c2cc(N3CCc4ccccc4C3)c(F)cc2[N+](=O)[O-])CC1	-61.1*	-51.2*	?	-21.6	-57.2%	-29.7%
Cn1nnnc1Sc1ncnc2scc(-c3cc4ccccc4o3)c12	/	/	12.6µM*	/	/	5.62µM*
CCOc1ccc(OCc2nnc(SCC(=O)NC3CCS(=O)(=O)C3)n2-c2ccc(Cl)cc2)cc1 (centres undefined)	0.1	16.2	i	16.3	-1.3%	-4.8%
COC(=O)c1cccc(C#CC(NP(=O)(c2ccccc2)c2ccccc2)c2ccccc2)c1 (centres undefined)	-16.2	-64.2*	?	-13.4	-36.6%	?
